We go through 19 compounds from PubChem BioAssay (EPA / NIEHS).

In general, AC50 refers to the concentration giving half of the maximal activity seen.

The structures appear in SMILES notation. Records with an inconclusive call do not appear. Some structures have more than one record in an assay (separate samples or runs), and their calls can disagree. Calls of active or inactive are those of the source. The calls were made as follows: active = hit-call score of the fitted dose curve at least 0.9, where 1 is the maximum; inconclusive = response in the unintended direction; inactive = score below 0.9.

Assay [1] has as its target Estrogen receptor (Homo sapiens) (UniProt P03372). In words: NVS_NR_hER: NovaScreen (NVS) Nuclear Receptor Binding Assay for human Estrogen Receptor (ER) (AID 2283348). In outline: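 Radiodetection of ligand displacement in a lysate-based, cell-free format using MCF7 extracts, read at 18 hours. Duplicate 25 uM primary testing, then concentration series for actives.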
Assay [2] has the same target. Put plainly: OT_ER_ERaERa_1440: Odyssey Thera (OT) 24-hour HEK293T Protein-Complementation Assay for Estrogen Receptor-alpha/-alpha Homodimer (AID 2283349).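 Also: hits raise fluorescence above DMSO for agonists and antagonists alike.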 An outline of the steps:
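Stably transfected HEK293T; ERα LBD homodimer PCA. 24 h dosing, fluorescence intensity read, gain-of-signal vs DMSO.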

Assay [3] has the same target. Put plainly: OT_ER_ERaERa_0480: Odyssey Thera (OT) 8-hour HEK293T Protein-Complementation Assay for Estrogen Receptor-alpha/-alpha Homodimer (AID 2283351).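 Also: rise in fluorescence from reassembled reporter fragments on ERα LBD homodimer in nucleus or whole cell.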 In outline:
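Read-out: fluorescence intensity rise relative to DMSO, nuclear for agonists, nuclear plus cytoplasmic for antagonists. Construct is the ERα LBD (aa 310-547) homodimer fragment-complementation pair, stably expressed in HEK293T; exposure 8 h.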

In assay [4] the target is T1, Estrogen receptor (Homo sapiens) + Estrogen receptor beta (Homo sapiens) (UniProt P03372+Q92731). Put plainly: OT_ER_ERaERb_1440: Odyssey Thera (OT) 24-hour HEK293T Protein-Complementation Assay for Estrogen Receptor-alpha/-beta Homodimer (AID 2283356).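 Also: heteromer of ER alpha and ER beta binding domains; hits raise reporter fluorescence and both agonists and antagonists give an increase.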 In outline: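 Stable HEK293T PCA line, ERα LBD 310-547 + ERβ LBD 263-489 fused to reporter fragments; 24 h treatment; fluorescence read by laser scanning cytometry; positive fitting direction relative to DMSO.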
T1 sequence (P03372 whole entry, looked up, the tested form may be a part): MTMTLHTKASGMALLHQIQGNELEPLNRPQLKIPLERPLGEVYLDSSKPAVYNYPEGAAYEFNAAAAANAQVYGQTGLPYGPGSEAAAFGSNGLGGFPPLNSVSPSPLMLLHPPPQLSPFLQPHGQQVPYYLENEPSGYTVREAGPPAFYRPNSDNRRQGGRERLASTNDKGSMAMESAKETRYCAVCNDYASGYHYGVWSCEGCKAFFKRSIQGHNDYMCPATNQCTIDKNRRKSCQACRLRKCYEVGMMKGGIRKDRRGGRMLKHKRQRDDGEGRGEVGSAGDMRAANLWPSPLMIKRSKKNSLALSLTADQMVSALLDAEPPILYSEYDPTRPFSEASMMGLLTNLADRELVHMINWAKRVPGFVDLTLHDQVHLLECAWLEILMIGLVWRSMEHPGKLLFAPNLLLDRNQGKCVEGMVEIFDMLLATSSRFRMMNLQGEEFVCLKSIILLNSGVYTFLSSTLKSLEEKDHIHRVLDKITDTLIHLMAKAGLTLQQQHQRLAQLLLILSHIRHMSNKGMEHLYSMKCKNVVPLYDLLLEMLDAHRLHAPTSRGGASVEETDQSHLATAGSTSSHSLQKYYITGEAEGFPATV
T1 sequence (Q92731 whole entry, looked up, the tested form may be a part): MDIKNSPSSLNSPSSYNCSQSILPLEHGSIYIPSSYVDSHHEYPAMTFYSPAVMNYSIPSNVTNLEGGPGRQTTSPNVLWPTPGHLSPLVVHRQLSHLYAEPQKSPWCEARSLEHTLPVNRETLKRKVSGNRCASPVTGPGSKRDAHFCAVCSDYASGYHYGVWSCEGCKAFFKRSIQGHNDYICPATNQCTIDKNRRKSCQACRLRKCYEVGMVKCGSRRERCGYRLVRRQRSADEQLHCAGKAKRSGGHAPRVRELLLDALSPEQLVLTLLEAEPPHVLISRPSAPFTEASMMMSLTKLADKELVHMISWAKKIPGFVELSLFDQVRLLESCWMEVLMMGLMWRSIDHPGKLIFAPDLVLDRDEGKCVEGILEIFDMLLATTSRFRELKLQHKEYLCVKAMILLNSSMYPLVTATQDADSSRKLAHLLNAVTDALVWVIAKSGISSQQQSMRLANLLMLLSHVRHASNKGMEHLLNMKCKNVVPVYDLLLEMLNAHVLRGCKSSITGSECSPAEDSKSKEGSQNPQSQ

The target of assay [5] is Bile acid receptor (Homo sapiens) (UniProt Q96RI1). In words: NVS_NR_hFXR_Agonist: NovaScreen (NVS) Nuclear Receptor Binding Assay for human Farnesoid X Receptor Agonism (FXR) (AID 2283347). As to the method: (§1) NVS_NR_hFXR_Agonist is a biochemical, single-readout assay that uses extracted gene-proteins in a cell-free assay. Measurements were taken 1 hour after chemical dosing in a 384-well plate.NVS_NR_hFXR_Agonist is one of one assay component(s) measured or calculated from the NVS_NR_hFXR_Agonist assay. It is designed to make measurements of fluorescent resonance energy transfer, a form of binding reporter, as detected with fluorescent resonance energy transfer signals by Time-Resolved Fluorescence Resonance Energy Transfer (TR-FRET) technology.Data from the assay component NVS_NR_hFXR_Agonist was analyzed into 1 assay endpoint. This assay endpoint, NVS_NR_hFXR_Agonist, was analyzed in the positive analysis fitting direction relative to DMSO as the negative control and baseline of activity. Using a type of binding reporter, gain-of-signal activity can be used to understand changes in the binding as they relate to the gene NR1H4. Furthermore, this assay endpoint can be referred to as a primary readout, because the performed assay has only produced 1 assay endpoint. To generalize the intended target to other relatable targets, this assay endpoint is annotated to the nuclear receptor intended target family, where the subfamily is non-steroidal. […]
Bile acid receptor (Homo sapiens), sequence (Q96RI1 whole entry, looked up): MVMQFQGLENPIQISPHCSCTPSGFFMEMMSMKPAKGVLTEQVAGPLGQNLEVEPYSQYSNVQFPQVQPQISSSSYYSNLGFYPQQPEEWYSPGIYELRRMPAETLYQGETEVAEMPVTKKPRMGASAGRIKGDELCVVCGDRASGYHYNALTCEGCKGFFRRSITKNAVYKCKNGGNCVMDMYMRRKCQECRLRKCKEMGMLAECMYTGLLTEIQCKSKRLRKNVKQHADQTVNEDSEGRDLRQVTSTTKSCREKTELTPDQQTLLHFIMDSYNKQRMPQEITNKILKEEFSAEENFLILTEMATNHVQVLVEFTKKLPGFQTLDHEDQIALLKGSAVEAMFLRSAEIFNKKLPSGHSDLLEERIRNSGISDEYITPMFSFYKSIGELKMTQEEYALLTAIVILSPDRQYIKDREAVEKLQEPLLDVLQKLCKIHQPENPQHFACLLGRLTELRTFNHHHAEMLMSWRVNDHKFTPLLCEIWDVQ

Assay [6] has the same target. Put plainly: NVS_NR_hFXR_Antagonist: NovaScreen (NVS) Nuclear Receptor Binding Assay for human Farnesoid X Receptor Antagonism (FXR) (AID 2283350). The protocol: as §1, with “NVS_NR_hFXR_Antagonist” for “NVS_NR_hFXR_Agonist”, “plate.NVS_NR_hFXR_Antagonist” for “plate.NVS_NR_hFXR_Agonist”, “NVS_NR_hFXR_Antagonist,” for “NVS_NR_hFXR_Agonist,”, “loss-of-signal” for “gain-of-signal”

The target of assay [7] is Androgen Receptor/SRC-1 Co-activator, AR (gene 367) (UniProt P10275). Put plainly: OT_AR_ARSRC1_0960: Odyssey Thera (OT) 16-hour HEK293T Protein-Complementation Assay for Androgen Receptor/SRC-1 Co-activator (AID 2283353).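 Also: actives raise the signal above DMSO so potency reflects increased AR and SRC-1 complex.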 An outline of the steps: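 Readout: 488 nm nuclear-to-cytoplasmic fluorescence ratio from imaging of at least 400 cells per image, 16 h post-dose. Reporter is Venus YFP complementation between AR and SRC-1 fusions, stably expressed in HEK293T; activity scored upward relative to DMSO.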
Androgen Receptor/SRC-1 Co-activator, AR (gene 367), sequence (P10275 whole entry, looked up, the tested form may be a part): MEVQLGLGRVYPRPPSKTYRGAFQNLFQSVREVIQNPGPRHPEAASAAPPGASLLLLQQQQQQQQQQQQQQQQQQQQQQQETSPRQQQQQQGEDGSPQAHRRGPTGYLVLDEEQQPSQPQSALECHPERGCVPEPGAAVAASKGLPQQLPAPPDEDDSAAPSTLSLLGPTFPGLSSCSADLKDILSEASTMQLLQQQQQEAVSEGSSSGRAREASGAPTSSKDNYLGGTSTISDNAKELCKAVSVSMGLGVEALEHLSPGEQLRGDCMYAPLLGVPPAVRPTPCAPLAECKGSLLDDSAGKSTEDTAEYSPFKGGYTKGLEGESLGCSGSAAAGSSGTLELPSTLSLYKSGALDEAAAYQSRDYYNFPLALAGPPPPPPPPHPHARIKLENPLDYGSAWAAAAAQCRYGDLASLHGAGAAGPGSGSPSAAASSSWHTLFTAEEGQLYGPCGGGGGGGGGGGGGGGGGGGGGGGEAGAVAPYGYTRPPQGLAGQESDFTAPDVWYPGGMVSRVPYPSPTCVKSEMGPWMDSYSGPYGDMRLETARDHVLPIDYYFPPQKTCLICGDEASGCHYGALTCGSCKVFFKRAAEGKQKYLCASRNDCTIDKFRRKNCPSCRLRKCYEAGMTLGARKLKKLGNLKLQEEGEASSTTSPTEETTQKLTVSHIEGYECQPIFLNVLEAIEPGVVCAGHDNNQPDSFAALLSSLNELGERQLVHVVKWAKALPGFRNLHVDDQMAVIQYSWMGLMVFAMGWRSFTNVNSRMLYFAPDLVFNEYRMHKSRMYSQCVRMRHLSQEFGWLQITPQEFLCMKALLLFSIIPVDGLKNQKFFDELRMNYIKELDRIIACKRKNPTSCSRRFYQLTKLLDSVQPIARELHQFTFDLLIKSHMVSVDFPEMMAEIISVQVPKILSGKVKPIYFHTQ

The target is the same in assay [8]. Put plainly: OT_AR_ARSRC1_0480: Odyssey Thera (OT) 8-hour HEK293T Protein-Complementation Assay for Androgen Receptor/SRC-1 Co-activator (AID 2283354).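 Also: hits raise the complementation signal above DMSO so AC50 marks enhancers.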 An outline of the steps:
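After 8 h dosing, stably expressing HEK293T cells with split-Venus AR/SRC-1 fusions were imaged (488, 635nm). The 488nm N/C ratio per image gave the endpoint, analysed in the positive direction against DMSO.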

In assay [9] the target is T1, Estrogen receptor (Homo sapiens) + Estrogen receptor beta (Homo sapiens). Put plainly: OT_ER_ERaERb_0480: Odyssey Thera (OT) 8-hour HEK293T Protein-Complementation Assay for Estrogen Receptor-alpha/-beta Heterodimer (AID 2283352). An outline of the steps: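 Compound added to HEK293T cells carrying split-reporter-tagged ER-alpha and ER-beta LBDs, incubated 8 hours, then imaged by laser scanning cytometer. Signal rise in nucleus, or nucleus and cytoplasm, over vehicle was fitted in the positive direction.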

Estrogen receptor (Homo sapiens), sequence (P03372 whole entry, looked up): as the sequence (P03372 whole entry, looked up, the tested form may be a part) above

With `CCCN(CCC)c1c([N+](=O)[O-])cc(C(C)C)cc1[N+](=O)[O-]`, the compound was called inactive in assay [1]. For the same compound, the AC50 is 56.6 µM (active) in assay [2], 36.8 µM (active) in [3] and 56.9 µM (active) in assay [4].

Turning to `c1ccc2c(c1)sc1ccccc12`, the call in assay [2] and in assay [3] was inactive.

In the case of `ClC(Cl)(Cl)c1ccccc1`, the compound was classed as inactive in [1], in assay [2], in assay [3] and in [4].

Consider `Nc1ccc(Sc2ccc(N)cc2)cc1`, for which, in assay [1], the half-maximal activity concentration (AC50) is 11 µM (active).

Regarding `C=CC(=O)OCC(CC)(COC(=O)C=C)COC(=O)C=C`, in assay [1], the AC50 is 13.7 µM (active) and the outcome was inactive.

In the case of `CCCCOCC1CO1` (stereo not given), the compound was classed as inactive in [2] and in assay [3].

Turning to `CC(C)(C)OOC(C)(C)C`, the compound was classed as inactive in assay [5], in [2], in [3] and in [4].

Turning to `CCCCc1ccccc1`, the result in assay [2], in [6], in [3] and in [4] was inactive.

For the compound `Cc1cccc(N)c1`, the call in assay [2] and in assay [3] was inactive.

For the compound `ClC(Cl)c1ccccc1`, the call in assay [2] and in [3] was inactive.

Regarding `CN(C)C(=O)Cl`, in assay [2], the call was inactive.

For the compound `O=c1ssc(Cl)c1Cl`, the compound was called inactive in [2] and in assay [3].

For `CCC(C)(C)c1ccc(O)cc1`, the result in assay [1] was inactive. In addition, the AC50 in assay [2] is 14.9 µM (active); in assay [3], 8.61 µM (active); in assay [4] it was 7.2 µM (active).

`O=P(OCC(Br)CBr)(OCC(Br)CBr)OCC(Br)CBr` (stereo not given): the result in [1], in assay [2], in [3], in assay [8] and in assay [4] was inactive. In addition, in assay [7], the AC50 was 26.7 µM (active).

Take `COCCOCCO`: the result in assay [1], in [2], in [3] and in [9] was inactive.

Take `CCOP(=S)(OCC)SCn1nnc2ccccc2c1=O`: the compound was called inactive in assay [1].

In the case of `CO/N=C(/C(=O)OC)c1ccccc1COc1ccccc1C`, the call in assay [1], in assay [7] and in assay [8] was inactive. The AC50 in assay [2] is 76.4 µM (active); in assay [3], 50 µM (active).

`CCOC(=O)c1ccccc1C(=O)OCC`: in assay [2], the call was inactive.

`c1ccc(OP(Oc2ccccc2)Oc2ccccc2)cc1`: the compound was called inactive in assay [1], in [2], in assay [3] and in [4].
